The subject of test [1] is TRPC4 beta (transient receptor potential cation channel C4), mouse. Kind of test: TRPC4 cation channel opening, retest – cell-based, Fluo4 calcium, HEK293 TRPC4beta/mu-opioid, duplicates, 10 µM, confirmation (AID 2426;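 active means fluorescence ratio normalized to control raised more than 50% in primary screen plus both repeat runs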). Particulars: Fluo4 calcium fluorescence, at 10 µM; stronger effect = higher value.
Test [2] relates to transient receptor potential cation channel C4 beta (TRPC4), mouse. Kind of test: TRPC4 cation channel opening, second retest – cell-based, second round, Fluo4, HEK293 TRPC4beta/mu-opioid, 1 µM, confirmation (AID 2461;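 active means primary screen active and over 50% activation in each of two duplicate runs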). Particulars: Fluo4 calcium fluorescence, at 1 µM; stronger effect = higher value.
The subject of test [3] is TRPC4 (transient receptor potential cation channel C4 beta), mouse. Kind of test: potentiation of DAMGO EC20 TRPC4 response – cell-based, second round, Fluo-4, HEK293 TRPC4beta/mu-opioid, 1 µM, confirmation (AID 2554;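 active means primary screen hit whose fluorescence ratio, in both repeats, exceeds the weak agonist control mean by 3 SD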). The following applies: DAMGO EC20, Fluo-4 calcium flux, at 1 µM; stronger effect = higher value.
Test [4] relates to TRPC4 beta (transient receptor potential cation channel C4), mouse. Kind of test: potentiation of DAMGO EC20 TRPC4 response – cell-based, Fluo-4, HEK293 TRPC4beta/mu-opioid, confirmation (AID 2555;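 active means primary screen hit whose calcium fluorescence ratio, in both repeats, exceeds the weak agonist control mean by 3 SD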). The following applies: DAMGO EC20, Fluo-4 calcium flux, at 10 µM; stronger effect = higher value.
Test [5] addresses Short transient receptor potential channel 4 (Mus musculus) (UniProt Q9QUQ5). Kind of test: blockers of DAMGO-evoked TRPC4 calcium flux – cell-based, Fluo4, HEK293 TRPC4beta/mu-opioid, confirmation (AID 2636;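 active means calcium signal cut by more than 3 SD below the full-agonist control yet still positive, in both repeats and the earlier primary screen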). Particulars: at 10 µM; stronger effect = higher value.
Test [6] shares this target. Kind of test: blockers of DAMGO-evoked TRPC4 calcium flux – cell-based, second round, Fluo4, HEK293 TRPC4beta/mu-opioid, 1 µM, confirmation (AID 2637;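 active means calcium signal ratio cut to more than 3 SD under the fully stimulated control mean yet still positive, in both repeats and the primary screen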). Particulars: at 1 µM; stronger effect = higher value.
Test [7] shares this target. Kind of test: calcium entry via TRPC4 opening agents – cell-based, HEK293 TRPC4/mu-opioid, Fluo-4 calcium, dose response (AID 434937;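 active means primary screen activator hit with a dose response curve and TRPC4 channel activation at any tested dose; inactive means no activation, no dose response, or not a primary hit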).
Test [8] shares this target. Kind of test: potentiation of DAMGO-evoked TRPC4 calcium signal – cell-based, HEK293 TRPC4/mu-opioid, Fluo-4 calcium, EC20 DAMGO, dose response (AID 434941;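 active means earlier screen potentiator hit that boosts the TRPC4 ion channel at some dose, with a dose response; inactive means no potentiation, no dose response, or not a prior hit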;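 further: calcium entry triggered by an EC20 dose of DAMGO at the co-expressed mu-opioid receptor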).
Test [9] has the same target. Kind of test: block of DAMGO-driven TRPC4 calcium entry – cell-based, HEK293 TRPC4/mu-opioid, Fluo-4 calcium, dose response (AID 434942;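 active means primary screen inhibitor hit that blocks the TRPC4 channel at some tested dose, yielding a dose curve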).
In test [10] the target is Short transient receptor potential channel 6 (Mus musculus) (UniProt Q61143). Kind of test: TRPC6 blockade by TRPC4 inhibitor hits – cell-based, HEK293, membrane potential dye, duplicate, selectivity assay for TRPC4 inhibitor project, confirmation (AID 434948;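 active means active in primary screen and both duplicates, each dropping signal beyond three positive-control SD with fluorescence still positive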). Particulars: HEK293 TRPC6, membrane potential dye fluorescence, at 10 µM, stimulated with maximal-effect acetylcholine; stronger effect = higher value.

Test [11] has the same target. Kind of test: TRPC6 opening by TRPC4 activator hits – cell-based, HEK293, membrane potential dye, duplicate, selectivity assay for TRPC4 activator project, confirmation (AID 434950;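 active means membrane potential signal rise above negative control mean plus 3 SD in both duplicates, also active in the earlier TRPC4 screen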). Particulars: HEK293 TRPC6, membrane potential fluorescence, at 10 µM; activation: stronger effect = higher value; outcome: activation.
Test [12] shares this target. Kind of test: positive modulators of mouse TRPC6 channel – HEK293 cells, membrane potential dye, duplicate, selectivity assay for TRPC4 potentiator project, confirmation (AID 434952;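 active means compound raising the membrane signal above positive-control mean plus 3 SD in both repeats, and a primary screen hit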). Particulars: HEK293 TRPC6, membrane potential dye fluorescence, at 10 µM, maximal acetylcholine added after compound; stronger effect = higher value.
The target of test [13] is Short transient receptor potential channel 4 (Mus musculus) (UniProt Q9QUQ5). Kind of test: calcium flux activators in TRPC4/5HT1a cells, counter-screen for TRPC4 activator project, cell-based, second counter screen, HEK293 TRPC4/5HT1a, Fluo-4 (AID 434977;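 active means calcium signal rise above buffer-control mean plus 5 SD in both duplicates, and also a hit in the primary screen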). The following applies: Fluo-4 calcium flux, at 10 µM; stronger effect = higher value.
Test [14] can be described thus: serotonin-gated TRPC4 signal block – cell-based, second counter screen, HEK293 TRPC4/5HT1a, Fluo-4, counter-screen for TRPC4 inhibitor project, confirmation (AID 434978;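 active means primary screen active whose calcium signal fell more than 3 SD beyond the full-serotonin control mean in both duplicate plates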;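 further: serotonin given first at submaximal then at maximal dose after compound preincubation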). Particulars: Fluo-4 calcium flux, at 10 µM, serotonin added to trigger calcium flux; stronger effect = higher value.
Test [15] relates to TRPC4 (mouse), co-expressed with 5HT1a in HEK293. Kind of test: enhancement of serotonin-evoked TRPC4 response – cell-based, second counter screen, HEK293 TRPC4/5HT1a, Fluo-4, counter-screen for TRPC4 potentiator project, confirmation (AID 434979). The following applies: Fluo-4 calcium flux, at 10 µM, serotonin added at its EC20 dose; stronger effect = higher value.
Test [16] is described as follows: nonspecific calcium rise without TRPC4 – cell-based, HEK293 mu-opioid receptor line, counter-screen for TRPC4 activator project, confirmation (AID 449723;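 active means hit in primary screen, with calcium signal over 5 SD above buffer well mean in both duplicates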;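 further: counter screen cells carry the mu-opioid receptor alone and lack TRPC4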). The following applies: HEK293 mu-opioid cells, Fluo-4 calcium fluorescence, at 10 µM; stronger effect = higher value.
A short description of test [17]: nonspecific potentiation of DAMGO calcium response – cell-based, HEK293 mu-opioid receptor line, counter-screen for TRPC4 allosteric potentiator project, confirmation (AID 449724;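 active means calcium signal rise more than 3 SD above the low-dose agonist control mean, in both duplicate plates and the primary screen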;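 further: HEK293 cells carrying mu-opioid receptor only with no TRPC4 channel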). The following applies: HEK293 mu-opioid receptor cells, Fluo-4 calcium flux, at 10 µM, compound added before EC20 DAMGO stimulus; stronger effect = higher value.

Each structure is given as a SMILES string. For some assays here: Results with a measured potency or affinity are listed apart. Active and inactive are the calls of the source.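 How the source made its calls, unless noted: active means signal rise over 3 SD above mean of control wells given weak agonist, in both repeats and first screen; inactive means the rest.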

Short transient receptor potential channel 6 (Mus musculus), sequence (Q61143 whole entry, looked up): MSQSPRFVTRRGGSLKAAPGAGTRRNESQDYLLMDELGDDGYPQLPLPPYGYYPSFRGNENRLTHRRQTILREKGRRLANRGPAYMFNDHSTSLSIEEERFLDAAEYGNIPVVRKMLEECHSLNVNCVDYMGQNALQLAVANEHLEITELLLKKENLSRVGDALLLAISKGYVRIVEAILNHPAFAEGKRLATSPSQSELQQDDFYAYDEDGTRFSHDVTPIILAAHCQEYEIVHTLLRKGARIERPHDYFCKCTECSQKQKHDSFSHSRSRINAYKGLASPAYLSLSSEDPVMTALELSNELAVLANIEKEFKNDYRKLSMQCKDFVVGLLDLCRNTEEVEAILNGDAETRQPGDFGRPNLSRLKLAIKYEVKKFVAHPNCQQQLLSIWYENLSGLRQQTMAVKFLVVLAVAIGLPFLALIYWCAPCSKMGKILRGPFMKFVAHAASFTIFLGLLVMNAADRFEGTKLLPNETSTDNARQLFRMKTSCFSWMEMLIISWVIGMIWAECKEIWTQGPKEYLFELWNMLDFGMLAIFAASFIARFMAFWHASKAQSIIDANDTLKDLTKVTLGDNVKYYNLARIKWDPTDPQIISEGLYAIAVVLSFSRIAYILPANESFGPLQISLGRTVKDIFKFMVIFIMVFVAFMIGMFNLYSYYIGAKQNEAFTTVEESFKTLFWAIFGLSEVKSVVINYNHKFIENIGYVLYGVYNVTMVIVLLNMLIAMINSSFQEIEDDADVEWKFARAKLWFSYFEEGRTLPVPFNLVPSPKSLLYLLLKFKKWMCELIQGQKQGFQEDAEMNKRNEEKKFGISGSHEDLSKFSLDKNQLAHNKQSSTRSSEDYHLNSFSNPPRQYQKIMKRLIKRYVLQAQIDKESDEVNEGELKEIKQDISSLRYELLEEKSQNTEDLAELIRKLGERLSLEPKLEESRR
Short transient receptor potential channel 4 (Mus musculus), sequence (Q9QUQ5 whole entry, looked up): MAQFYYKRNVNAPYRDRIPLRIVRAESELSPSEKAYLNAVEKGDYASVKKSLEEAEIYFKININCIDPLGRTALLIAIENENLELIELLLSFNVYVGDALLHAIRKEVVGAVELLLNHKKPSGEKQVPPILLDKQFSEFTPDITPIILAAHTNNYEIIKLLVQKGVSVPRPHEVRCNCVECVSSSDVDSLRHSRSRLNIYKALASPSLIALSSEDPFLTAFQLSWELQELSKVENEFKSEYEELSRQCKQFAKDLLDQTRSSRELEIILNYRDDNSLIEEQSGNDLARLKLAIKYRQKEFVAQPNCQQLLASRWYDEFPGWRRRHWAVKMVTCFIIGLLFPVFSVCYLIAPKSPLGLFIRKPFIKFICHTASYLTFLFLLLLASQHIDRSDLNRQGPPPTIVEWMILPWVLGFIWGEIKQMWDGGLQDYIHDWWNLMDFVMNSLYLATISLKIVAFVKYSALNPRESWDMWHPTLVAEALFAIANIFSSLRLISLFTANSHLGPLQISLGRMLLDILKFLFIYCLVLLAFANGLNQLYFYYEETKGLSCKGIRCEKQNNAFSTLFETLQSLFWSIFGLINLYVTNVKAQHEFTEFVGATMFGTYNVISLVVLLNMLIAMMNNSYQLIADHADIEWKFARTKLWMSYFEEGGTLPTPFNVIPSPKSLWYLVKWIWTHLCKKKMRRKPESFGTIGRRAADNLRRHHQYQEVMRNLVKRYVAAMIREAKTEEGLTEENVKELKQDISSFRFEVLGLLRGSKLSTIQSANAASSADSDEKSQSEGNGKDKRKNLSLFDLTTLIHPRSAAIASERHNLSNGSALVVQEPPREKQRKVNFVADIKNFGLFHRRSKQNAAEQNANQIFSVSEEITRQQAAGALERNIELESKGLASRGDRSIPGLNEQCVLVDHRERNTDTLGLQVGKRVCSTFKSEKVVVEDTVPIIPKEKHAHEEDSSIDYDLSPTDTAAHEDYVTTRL

Take `O=c1c2ccccc2oc2nc(C3CCCCC3)n(Cc3ccco3)c(=O)c12`: the outcome in test [1], in [2], in test [5], in test [6], in test [7] and in [8] was inactive. In addition, the outcome in test [9], in [10], in [11], in test [12], in test [13] and in test [14] was inactive. Besides, the outcome in test [16] and in test [17] was inactive. The potentiation was 10% (active) in [3], 11% (active) in test [4] and 30.7% (active) in [15].

With `CCCCC(=O)Nc1cccc2c1C(=O)N(c1ccccc1)C2=O`, the outcome in test [1], in test [2], in test [3], in [4], in [5] and in test [6] was inactive. Besides, the result in test [7], in test [8], in test [9], in test [10], in test [11] and in test [12] was inactive. For the same compound, the result in test [13], in test [14], in test [15], in test [16] and in test [17] was inactive.

In the case of `O=[N+]([O-])c1ccccc1CN1CCN(S(=O)(=O)c2ccccc2)CC1`, the result in [1], in test [2], in test [3], in test [5], in [6] and in test [7] was inactive. Also, the result in test [8], in test [9], in test [10], in [11], in test [12] and in [13] was inactive. In addition, the result in test [14], in test [15], in test [16] and in test [17] was inactive. For the same compound, the potentiation in test [4] is 11% (active).

Turning to `CN1CCN(Cc2cccc(Oc3ccc(Cl)cc3)c2)CC1`, the outcome in [1], in test [2], in test [4], in [5], in test [6] and in test [7] was inactive. Also, the result in test [8], in test [9], in test [10], in [11], in test [12] and in test [13] was inactive. Besides, the outcome in [14], in test [16] and in [17] was inactive. Moreover, the potentiation is 22% (active) in [3] and 15.1% (active) in [15].

For the compound `CC1(C)CC(=O)C(C=NCCN2CCN(C(=O)CCl)CC2)=C(O)C1`, the outcome in test [1], in [2], in [3], in [4], in test [5] and in test [6] was inactive. Also, the result in [7], in [8], in [9], in test [10], in test [11] and in [12] was inactive. In addition, the outcome in [13], in [14], in test [15], in test [16] and in [17] was inactive.

As for `Cc1ccc(-c2ccc3c(c2)S(=O)(=O)c2ccccc2C3=O)cc1`, the outcome in test [1], in [2], in [3], in test [4], in [5] and in [6] was inactive. Moreover, the result in test [7], in test [8], in test [9], in [10], in test [11] and in test [12] was inactive. For the same compound, the outcome in [13], in test [14], in test [15], in test [16] and in test [17] was inactive.

For the compound `C1CCN(c2nc(N3CCCCC3)nc(N3CCNCC3)n2)CC1`, the outcome in test [1], in test [2], in test [3], in [4], in [5] and in test [6] was inactive. The outcome in test [7], in test [8], in test [9], in test [10], in test [11] and in test [12] was inactive. The result in test [13], in test [14], in test [16] and in test [17] was inactive. Also, the potentiation in [15] was 8.18% (active).

Consider `CC(=O)c1nn(-c2cccc(Br)c2)cc1C(=O)c1cccc2ccccc12`, for which the result in [1], in test [2], in test [3], in test [4], in test [5] and in test [6] was inactive. The result in test [7], in [8], in test [9], in test [10], in test [11] and in [12] was inactive. Also, the outcome in [13], in test [14], in [15], in test [16] and in [17] was inactive.

Turning to `c1ccc(CN2CCN(c3nc4ccccc4s3)CC2)cc1`, the result in test [1], in test [2], in [3], in test [5], in test [6] and in test [7] was inactive. In addition, the result in test [8], in [9], in test [10], in [11], in test [12] and in test [13] was inactive. Also, the outcome in test [14], in test [16] and in test [17] was inactive. Further, the potentiation in [4] was 9% (active); in test [15], 14.8% (active).

Take `O=C(COc1coc(CN2CCN(c3ccccc3F)CC2)cc1=O)Nc1ccccc1`: the outcome in test [1], in test [2], in test [3], in test [4], in test [5] and in [6] was inactive. The outcome in test [7], in [8], in [9], in [10], in test [11] and in [12] was inactive. For the same compound, the result in test [13], in test [14], in test [15], in [16] and in [17] was inactive.

The values above are taken from PubChem BioAssay.
